A selection: hits, their analogues and other compounds. The true share with any hit is near 5.5%.
Six1-Eya2 blk = qHTS Assay for Inhibitors of the Six1/Eya2 Interaction | AID 651725, 2012 | activity change, % (concentration not given with the values) | AlphaScreen GST-Six1/His-Eya2 binding, biochemical; active compounds read low | 0.56% of 360,000 active; in the data active = activity change below about -65%; inconclusive = mostly about -30% to -63%; also: % is scaled to controls: 0 for no effect and ±100 for the full control effect
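Six1/Eya2 binding was read as AlphaScreen signal after compounds were pinned into GST-Six1 plus His-tagged Eya2 (5X stock 250/500 nM) in pH 8.0 Tris/NaCl/TCEP buffer, beads added, then incubated 1 h, 37 C, dark.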
CBFb-RUNX1 inh = qHTS Assay for Compounds Blocking the Interaction Between CBF-beta and RUNX1 for the Treatment of Acute Myeloid Leukemia. Runt-related transcription factor 1 (Homo sapiens) + Core-binding factor subunit beta …. AlphaScreen CBFb-His/RUNX1-biotin binding, biochemical. Potency, µM (titrated, usually from 59.8 µM), for inactives: at the highest dose activity, negative = inhibition, actives largely listed as inhibitors. 230,000 tested, under 10 active. AID 1477, 2009; also: % of control where 0% means no effect
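AlphaScreen binding: CBFb-His and RUNX1-biotin (30 nM each) preincubated 20 min, compound added for 15 min, then nickel and streptavidin beads for 90 min, all at room temperature. Disruption of the interaction by any mechanism counts as activity.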
Gal4-VP16 FLuc = VP16 counterscreen qHTS for inhibitors of ROR gamma transcriptional activity. Drosophila S2 Gal4-VP16 UAS-luciferase, luminescence, 20 h. Potency, µM (titrated, usually from 53.6 µM), without a hit: at the highest dose activity, negative = inhibition, most hits filed as inhibitors. 3.5% of 310,000 active. AID 2546, 2010;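 also: Gal4-VP16 expression switched on by copper sulfate through the metallothionein promoter; potency is read from the fitted curve at half-maximal effect; % is scaled to controls: 0 for no effect and ±100 for the full control effect; nearly all actives have a fitted effect of over 50% in size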
MBNL1-CUG inh = qHTS Assay for Inhibitors of MBNL1-poly(CUG) RNA binding; Muscleblind-like protein 1 (Homo sapiens), Q9NR56; TR-FRET MBNL1-His/biotin-(CUG)12 binding, 665/545 ratio; Potency, µM (highest dose often 57.5 µM), for the others: top-dose activity change, negative = inhibition, hits mostly inhibitors; 0.036% of 280,000 active; AID 2675, 2010; active = well fitted inhibition curve with a large enough effect in the signal ratio, with a control signal flat, not every such curve was filed as active; inconclusive = small, poorly fitted or top-dose-only effect, or effect the other way, or a change in a side signal; inactive = no such curve, though single readings can be large or run the other way; the % refers to the signal ratio; also: potency is read from the fitted curve at half-maximal effect; % is scaled to controls: 0 for no effect and ±100 for the full control effect
Target sequence (Q9NR56 whole entry, looked up): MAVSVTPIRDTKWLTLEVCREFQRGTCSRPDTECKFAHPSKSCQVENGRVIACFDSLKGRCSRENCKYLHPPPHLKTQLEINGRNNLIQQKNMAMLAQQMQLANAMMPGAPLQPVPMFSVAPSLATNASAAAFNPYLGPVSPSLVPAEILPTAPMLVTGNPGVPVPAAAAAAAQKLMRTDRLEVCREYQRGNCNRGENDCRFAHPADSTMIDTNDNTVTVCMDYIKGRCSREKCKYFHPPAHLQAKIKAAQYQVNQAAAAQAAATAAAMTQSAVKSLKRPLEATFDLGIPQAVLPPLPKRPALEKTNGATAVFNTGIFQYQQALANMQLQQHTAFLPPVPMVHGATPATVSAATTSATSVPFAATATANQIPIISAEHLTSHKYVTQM
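Ratiometric TR-FRET (665 over 545 nm, excitation 340 nm) tracks disruption of MBNL1-His/biotin-(CUG)12 complex after 60 min at room temperature, with compounds at 92 nM to 58 uM final.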
CtBP-E1A inh = qHTS Assay for Inhibitors of the CtBP/E1A Interaction | AlphaScreen GST-E1A/His-CtBP binding, 1536-well; active compounds read low | CtBP / adenovirus E1A interaction (AlphaScreen) | AID 651724, 2012 | activity change, % (no concentration beside the values) | 0.49% of 340,000 active; in the data active = activity change below about -65%; inconclusive = mostly about -30% to -63%; also: % is scaled to controls: 0 for no effect and ±100 for the full control effect
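Protein mix (5X: 125 nM each GST-E1A, His-CtBP) was incubated with pinned compound 2 h at 37 deg C in dark, in 50 mM Tris pH 8.0 buffer with 300 mM NaCl. Glutathione donor and nickel acceptor beads followed; AlphaScreen signal read after 1 h.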
RORg inh = qHTS for inhibitors of ROR gamma transcriptional activity. Nuclear receptor ROR-gamma (Mus musculus), P51450. Drosophila S2 Gal4-RORgamma UAS-luciferase reporter, 20 h. Potency, µM (doses to about 53.6 µM), inactives show top-dose activity change, negative = inhibition, usual class: inhibitors. 5.4% of 310,000 active; also: potency is read from the fitted curve at half-maximal effect; % is scaled to controls: 0 for no effect and ±100 for the full control effect; nearly all actives have a fitted effect of over 60% in size
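A Gal4/UAS one-hybrid system in insect cells: metallothionein-promoter Gal4–ROR gamma fusion plus Photinus luciferase reporter. Copper sulfate 700 uM final, 20 hr ambient incubation, luminescent detection after 10 min with reagent.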
Starred values were filed as active, the others as inactive; [ ] = another dose, or the depositor's remark. Unless noted, calls follow the shape of the dose curve; as a rule, active = well fitted curve in the direction sought with a large enough effect; inconclusive = small, poorly fitted or top-dose-only effect, or another doubt; inactive = no such curve, though single readings can be large; an effect the other way counts as inactive or inconclusive.

Results for O=C(c1cnccn1)N1CCC[C@@]2(CCN(c3ccncc3)C2)C1 ?
Gal4-VP16 FLuc: 8%; RORg inh: -18%

What do the screens show for `COc1cccc(OCCCn2cc(/C=C3/C(=N)N4C=C(C)SC4=NC3=O)c3ccccc32)c1`?
Six1-Eya2 blk: -10; CBFb-RUNX1 inh: 4%; Gal4-VP16 FLuc: 1.4µM*; CtBP-E1A inh: -7; RORg inh: 2.2µM*

Results for S=C(NCCSCc1ccccc1Cl)Nc1ccccc1 ?
Six1-Eya2 blk: -14; CBFb-RUNX1 inh: 2%; Gal4-VP16 FLuc: 4µM*; MBNL1-CUG inh: inconclusive; CtBP-E1A inh: -10; RORg inh: 2.8µM*

What do the screens show for `Oc1ccccc1-n1nc2ccc3nonc3c2n1`?
Six1-Eya2 blk: 5; CBFb-RUNX1 inh: 2%; Gal4-VP16 FLuc: 8%; CtBP-E1A inh: -2; RORg inh: -18%

How did COc1ccc(CNC(=S)Nc2cc(C)ccc2C)cc1 do in these assays?
Six1-Eya2 blk: -7; CBFb-RUNX1 inh: 5%; Gal4-VP16 FLuc: 7.1µM*; MBNL1-CUG inh: 2%; CtBP-E1A inh: -4; RORg inh: 7.9µM*

How did COc1ccc(CNC(=S)NCc2ccc(F)cc2)cc1OC do in these assays?
Six1-Eya2 blk: -6; Gal4-VP16 FLuc: inconclusive; MBNL1-CUG inh: -6%; CtBP-E1A inh: -30; RORg inh: -42%

Results for Cc1ccc(-n2[nH]c(C)c(/C=N/Nc3ccc([N+](=O)[O-])cc3[N+](=O)[O-])c2=O)cc1C ?
Six1-Eya2 blk: -2; CBFb-RUNX1 inh: inconclusive; Gal4-VP16 FLuc: inconclusive; CtBP-E1A inh: -8; RORg inh: -4%[10 µM]

Results for CCCNC(=S)Nc1ccccc1 ?
Six1-Eya2 blk: 1; CBFb-RUNX1 inh: 2%; Gal4-VP16 FLuc: inconclusive; MBNL1-CUG inh: -4%; RORg inh: 10µM*

What do the screens show for `COc1cccc(OC)c1C(=O)NC(=S)NCc1cccnc1`?
Six1-Eya2 blk: -5; Gal4-VP16 FLuc: -4%; MBNL1-CUG inh: 3%; CtBP-E1A inh: -9; RORg inh: -9%

Results for COc1ccc(NC(=O)CCNS(=O)(=O)c2ccc3[nH]c(=O)oc3c2)cc1Cl ?
Six1-Eya2 blk: -5; Gal4-VP16 FLuc: -9%; MBNL1-CUG inh: -4%; CtBP-E1A inh: -8; RORg inh: -27%

Results for CCOP(=O)(OCC)C(NC(=O)Nc1ccccc1)c1ccccc1 (configuration not stated) ?
Six1-Eya2 blk: -1; CBFb-RUNX1 inh: 0%; Gal4-VP16 FLuc: -6%; MBNL1-CUG inh: 1%; CtBP-E1A inh: -10; RORg inh: 11µM*

How did Cc1ccc2c(c1)N(C(=O)CCC(=O)NCCCN1CCC(Cc3ccccc3)CC1)CCO2 do in these assays?
Six1-Eya2 blk: 6; Gal4-VP16 FLuc: -6%; MBNL1-CUG inh: 5%; CtBP-E1A inh: -1; RORg inh: -22%

What do the screens show for `COc1cc(C(=O)Nc2ccc(-c3nc4cc(C)ccc4o3)c(O)c2)cc(OC)c1OC`?
Six1-Eya2 blk: 7; CBFb-RUNX1 inh: 6%; Gal4-VP16 FLuc: -22%; MBNL1-CUG inh: 5%; CtBP-E1A inh: 3; RORg inh: 3.5µM*

How did CCn1c(=S)[nH]c2ccccc21 do in these assays?
Six1-Eya2 blk: 1; CBFb-RUNX1 inh: 5%; Gal4-VP16 FLuc: inconclusive; MBNL1-CUG inh: -3%; CtBP-E1A inh: 8; RORg inh: inconclusive

High-throughput results deposited in PubChem by National Center for Advancing Translational Sciences (NCATS).
